From ChEMBL document CHEMBL4513216, “Probing the Open Global Health Chemical Diversity Library for Multistage-Active Starting Points for Next-Generation Antimalarials” (ACS Infect Dis, 2020)
About 8,600 (12%) of roughly 69,000 compounds showed an effect of 50% or more. This excerpt belongs to a sample that is enriched for strong results.

The molecules below were run on Plasmodium berghei (assay: Screen against P. berghei liver stage (PbLuc), transformed with Luciferase, at 10uM). Conditions: tested at 10 uM.
Assay type: functional, HepG2

Compound | INHIBITION [%]
Cc1csc(C2(NC(=O)NCCN3CCOCC3)CCCC2)n1 | 64.5
Cc1sc2ccccc2c1S(=O)(=O)NCCNC(=O)C(C)C | -35
Cc1ccc(-c2cc(N)c(=O)n(CC(=O)NCC3CCCCC3)n2)s1 | 39.2
COc1ccc(CN2CCCC(N3CCCC3)C2)cc1Cn1cncn1 (stereo unspecified) | 34.1
CC(CN1CCCC1=O)NC(=O)c1cc(Cl)c2c(c1)OCO2 (stereo unspecified) | 38.5
CN1CCN(c2ccc(NC(=O)c3ccccn3)c(C(F)(F)F)c2)CC1 | -78.3
O=C(c1ccncc1)N1CCN(c2ccc(F)cc2Cl)CC1 | 23.8
Cc1ncsc1CN1CC[C@H]2OCC[C@@]2(C(=O)NCC2CC2)C1 | 53.4
CNC(=O)c1ccc(OC)c(NCc2noc(-c3cccs3)n2)c1 | 10
COc1ccc(Cl)c(NCC(=O)NCC(=O)N2CCCC2)c1 | 24.1
CNC1CCN(C2CCN(c3ccc(-c4ccco4)cc3)CC2)CC1 | 49
Cn1cc(CN2CCC[C@]3(C[C@@H](Oc4ncccc4F)CO3)C2)cn1 | 35.5
Cn1cc(NS(=O)(=O)CCOc2ccc(F)cc2)cn1 | -15.29
CCNC(=O)C1CCN(c2nccc(C3CCCC3)n2)C1 (stereo unspecified) | -2.34
CC(C)(C)c1cc(=O)n2c(n1)SCC(C(=O)NCc1ccco1)C2 (stereo unspecified) | 46.1
O=C(Nc1cccnc1)[C@H]1C[C@@H]2CCN(c3nncs3)C[C@H]2O1 | -13.2
CCC(CNC(=O)c1ccccc1Br)N1CCc2ccccc2C1 (stereo unspecified) | 56.4
Cc1ccc(N2CC[C@H]3OCC[C@@]3(C(=O)NCC3CC3)C2)nn1 | 12.5
c1ccc(Cc2noc(-c3ccc(NCC4CCCCO4)nc3)n2)cc1 (stereo unspecified) | 26
COc1ncccc1C1CC(=O)Nc2cc(NS(C)(=O)=O)ccc21 (stereo unspecified) | 10.1
CCC1(CC)Cc2ccccc2-c2nc(CN(C)C)nc(O)c21 | 53.7
Nc1nc2c(c(NCc3nc(-c4ccncc4)n[nH]3)n1)CCCC2 | -97.2
O=c1cc(CN2CCCC(CCc3c(F)cccc3F)C2)[nH]c(=O)[nH]1 (stereo unspecified) | 58.5
Cc1occc1C(=O)N1CCC2(CCC(C(=O)NCC3CC3)O2)CC1 (stereo unspecified) | -5.94

Compound | INHIBITION [%]
CC(C)(C)NC(=O)CN1CCCC(c2ccc(C(=O)O)cc2)C1 (stereo unspecified) | 26.9
O=C(c1ccsc1)N1C[C@@H]2OCCN(CCN3CCCC3)[C@@H]2C1 | 82.3
CNC(=O)[C@@H]1CN(C(=O)COC)C[C@H]1c1ccnc(N2CCCC2)n1 | 21.7
CCOC(=O)CC(C)NC(=O)c1cn(Cc2ccccc2F)nn1 (stereo unspecified) | -44.2
Cc1noc(C)c1CN1C[C@@H]2COC[C@H](C(=O)N3CCCCO3)[C@@H]2C1 | 50.6
CCOc1ncccc1NC(=O)NC1CCN(C(C)=O)CC1 | 5.7
Cc1nn(C)c(C)c1C1COCCN1C(=O)c1ccc(Cl)o1 (stereo unspecified) | -16
COCCNC(=O)Cn1c(-c2cccc(Cl)c2)nc(C)c(CCO)c1=O | 18.2
Cn1nccc1C1CCN(CC(O)c2cccc(F)c2)CC1 (stereo unspecified) | 20.9
CCc1noc(CN(CC(=O)N2CCCCC2)c2ccc(C)cc2)n1 | 50.1
O=C(NCc1cccc(-n2cncn2)c1)NCC(C1CC1)C1CC1 | 50.2
N#Cc1c(Cl)nsc1NCc1cccnc1OC1CCCC1 | 85.9
CN1CCCC1CCn1ccnc1-c1ccc2ccccc2n1 (stereo unspecified) | 72.3
Cc1nc2c(c(=O)[nH]1)CN(C(=O)CC[C@@H]1CCCN3CCCC[C@H]13)C2 | -1.85
c1cncc(CN2CCCn3nnc(CN4CCCC4)c3C2)c1 | -19.8
CN1CCNCC(Cc2cnc3ccccc3c2)C1 (stereo unspecified) | 52.7
COCCN1C(=O)[C@@H]2CC[C@H]1CN(C(=O)Cc1c(F)cccc1Cl)C2 | -107
COCc1cncc2c1CCN(Cc1cnn(C)c1)C2 | -26.2
O=C(c1ccoc1)N1C[C@@H]2[C@@H](C1)OCC(=O)N2Cc1cccnc1 | 16.8
Cc1cccnc1NC(=O)NC(CCO)C(C)(C)C (stereo unspecified) | 28.3
O=C1NCCN1C1CCCN(Cc2nnc(-c3ccc(F)cc3)o2)C1 (stereo unspecified) | 20.1
COC(=O)c1ccc(S(=O)(=O)N2CCCn3ncnc32)s1 | 3.84
Cc1nc(CCNC2CCN(Cc3ccccc3)C2)sc1C (stereo unspecified) | 40.5
Cc1ncc(C(=O)NCCNC(=O)Cc2cccc(F)c2)s1 | -13.5

Compound | INHIBITION [%]
O=c1cc(CSc2nnc[nH]2)nc2sc3c(n12)CCCC3 | 16.5
CC(=O)c1c(F)cccc1NCC(O)C1CC1 (stereo unspecified) | 26
Cc1nc(-c2ccc(S(=O)(=O)N3CCC4(CC3)OCCO4)cc2)co1 | 48.4
O=C(Cc1ccc2c(c1)CCCC2)Nc1cccnc1N1CCSCC1 | 53.5
CN(Cc1ccccc1CN1CCCC1)c1ncnc2[nH]ccc12 | -42.1
COCC1CC2(CCNCC2)CN1Cc1csc(C)n1 (stereo unspecified) | -15.3
CC(C)(Oc1ccc(F)cc1)C(=O)NCc1ccco1 | -0.797
Cc1cc(C)cc(CN2C[C@H]3COC[C@H](N4CCN(C)CC4)[C@H]3C2)c1 | 47.4
CC(O)CN(C)S(=O)(=O)c1ccc(C#N)cc1F (stereo unspecified) | 64.6
CCn1ccnc1CN1CCN(CC(O)c2ccco2)CC1 (stereo unspecified) | 10.55
CCc1nc(C2CCCN2C(=O)CCc2nc(C(C)(C)C)no2)no1 (stereo unspecified) | 40.2
CC(=O)Nc1ccc(CNCc2ccc(CS(C)(=O)=O)cc2)cc1 | 38
COc1ccc(CNC(=O)Nc2cccnc2N2CCCC2)cc1OC | 31.2
c1ccc(CCCN2CCN(c3ccc4nncn4n3)CC2)cc1 | 74.7
Cc1cnn(CC2CCCCN2CC(=O)Nc2cccnc2)c1 (stereo unspecified) | 33.4
Cc1ccccc1CN1CCC(c2nn(CCN)c3nccnc23)C1 (stereo unspecified) | 43.6
Cc1nnc(CN(C)C2CCN(Cc3nc4ccccc4n3C)C2)o1 (stereo unspecified) | -25.8
CN1CCCN(c2nccc(-c3c[nH]c4ccc(Br)cc34)n2)CC1 | 41.2
O=S(=O)(C1CC1)N1CCC2(CCCN(c3ncccn3)C2)C1 (stereo unspecified) | 19.6
O=C(c1ccncc1)N1CC2(CCNCC2)c2cc(Cl)ccc21 | 5.04
CC1c2ncc(Cn3cccn3)n2CCN1S(=O)(=O)C1CC1 (stereo unspecified) | 30.3
Cc1ccc(C(=O)N2Cc3c(CN4CCCCC4)nn(C)c3C2)o1 | 28.4
O=C(NCc1ccc(F)cc1)NCC1(N2CCOCC2)CCSC1 (stereo unspecified) | 40.5
